In PubChem BioAssay (NCATS):
Inconclusive results are not listed. Unmarked numbers belong to inactive results. Active and inactive are the calls of the source. Calls come from the whole dose curve; as a rule, active = well fitted inhibition curve with a large enough effect; inconclusive = small, poorly fitted or top-dose-only effect; inactive = no such curve, though single readings can be large or run the other way.

target: Cytochrome P450 3A7 (Homo sapiens) (UniProt P24462); assay: Cytochrome P450 family 3 subfamily A member 7 (CYP3A7) small molecule antagonists: luciferase biochemical qHTS assay (AID 1963596); settings: P450-Glo CYP3A7 enzyme luminescence, 1 h; series mostly up to 57.4 µM; activity change, negative = inhibition: at the top concentration; note: nearly all actives have a fitted effect of over 40% in size
From the text: National Center for Advancing Translational Sciences [NCATS] Assay Overview: Cytochrome P450 (CYP) enzymes are membrane-bound hemeproteins that play a key role in metabolism of drugs and xenobiotics. The CYP3A subfamily is the most abundant, representing 30% of the total adult hepatic CYP content, whereas CYP3A7 is found predominantly in human fetal liver and accounts up to 50% of the total fetal hepatic CYP content. Testing the effect of chemicals on CYP isozymes is useful to minimize the adverse drug reactions and toxicities in the drug development process. Chemicals were tested for their effect on CYP enzyme activities by using P450-Glo (TM) screening systems (Promega Corporation, Madison, WI). These systems provide a luminescent method containing proluciferin substrates and are converted to luciferin products by CYP isozymes. The luciferin products formed are detected with a luciferin detection reagent, and the amount of light produced is proportional to CYP activity. P450-Glo (TM) CYP3A7 screening system (Catalog. No. V8812) was used to detect the compounds that interfere with CYP3A7 activity. The positive control compound used for CYP3A7 assay is ketoconazole (Sigma-Aldrich, St. Louis, MO).
Assay Protocol Summary: Two ul of enzyme-substrate mix was dispensed into medium binding white/solid 1536-well plates (Greiner Bio-One North America Inc., Monroe, NC) using a Flying Reagent Dispenser (FRD, Aurora Discovery, San Diego, CA). Compounds dissolved in DMSO, and positive control (ketoconazole) were transferred to the assay plates at 23 nl using a Pintool station (Wako, San Diego, CA). The assay plates were incubated at room temperature for 10 min. Then 2 ul of NADPH regeneration solution was added to each well of the assay plates using an FRD and incubated at room temperature for 1 h. The reaction was stopped by adding 4 ul of detection reagent using an FRD and after 20 min incubation at room temperature the luminescence signal was measured using a ViewLux plate reader (Perkin Elmer, Shelton, CT). Data were expressed as relative luminescence units.
% is set by controls: 0 for no effect and ±100 for the full control effect; potency is the fitted concentration of half-maximal effect.

Sequence of Cytochrome P450 3A7 (Homo sapiens) (P24462 whole entry, looked up): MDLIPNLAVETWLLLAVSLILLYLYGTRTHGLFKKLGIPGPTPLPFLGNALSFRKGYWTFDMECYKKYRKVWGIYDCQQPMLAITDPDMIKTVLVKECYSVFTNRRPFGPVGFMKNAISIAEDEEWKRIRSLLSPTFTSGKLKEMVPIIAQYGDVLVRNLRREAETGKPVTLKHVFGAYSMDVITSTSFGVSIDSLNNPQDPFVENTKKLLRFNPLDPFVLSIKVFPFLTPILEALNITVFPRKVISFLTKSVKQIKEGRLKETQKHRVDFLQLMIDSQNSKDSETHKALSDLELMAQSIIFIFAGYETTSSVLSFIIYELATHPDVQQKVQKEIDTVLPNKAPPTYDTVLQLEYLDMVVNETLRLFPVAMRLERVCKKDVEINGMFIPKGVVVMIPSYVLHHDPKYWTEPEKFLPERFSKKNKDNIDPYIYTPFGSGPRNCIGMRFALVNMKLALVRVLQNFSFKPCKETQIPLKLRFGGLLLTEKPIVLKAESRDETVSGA

Structure (SMILES) | activity change, negative = inhibition | Potency
CC1CCCCC1N(Cc1ccccc1)[S+](=O)([O-])c1ccc([S+](=O)([O-])N(C)C)cc1 (stereo not given) | 0.838% | –
c1ccc(C(OC2CCN(CCCc3nn[nH]n3)CC2)c2ccccc2)cc1 | -8.55% | –
CCC(O)c1ccccc1 (stereo not given) | -7.32% | –
CC1(C)O[C@@H]2C[C@H]3[C@@H]4C[C@H](F)C5=CC(=O)C=C[C@]5(C)[C@@]4(F)[C@@H](O)C[C@]3(C)[C@]2(C(=O)CO)O1 | 5.69% | –
Cc1c(C)c2c(c(C)c1OC(=O)CCC(=O)O)CC[C@@](C)(CCC[C@H](C)CCC[C@H](C)CCCC(C)C)O2 | -4.02% | –
O=C1CCC(=O)N1CO | -1.52% | –
Cc1cc(CS(=O)(=O)c2ccccc2)cc(OCc2ccc(CN3CCCC3CO)cc2)c1 (stereo not given) | 0% | –
COc1ccc(CNC(=O)Nc2ccc3c(c2)N(C)C(=O)c2ccccc2S3)cc1OC | 0% | –
C[C@@H](C(=O)O)c1ccc(-c2ccccc2)c(F)c1 | 5.93% | –
COc1ccccc1OCC(O)COC(N)=O (stereo not given) | 0.172% | –
Cn1ncnc1COc1nn2c(-c3cc(F)ccc3F)nnc2cc1C(C)(C)C | – | 4.47 µM (active)
COc1ccc2c(OCc3nnc4ccc(-c5ccccc5)nn34)ccnc2c1 | -23.3% | –
CC(C)(C)c1cc(C=O)cc(C(C)(C)C)c1O | 2.83% | –
CN(C)C(=O)C(=O)c1cn(C)c2cc(Cl)c(C(=O)N3CCC(Cc4ccc(F)cc4)CC3)cc12 | 0% | –
Fc1ccc(CN2CCC(Nc3ccc(C(F)(F)F)nn3)CC2)cc1F | -15.1% | –
Fc1ccc(C(c2ccc(F)cc2)N2CCNCC2)cc1 | -16% | –
COc1cc2[nH]c(=O)[nH]c(=O)c2cc1OC | -5.4% | –
NC(N)=NCCC[C@H](N)C(=O)O | 2.52% [at 4.83 µM] | –
C=CCNC(N)=S | 12.9% | –
Cc1cn([C@@H]2O[C@H](CO)[C@@H](O)[C@H]2F)c(=O)[nH]c1=O | -17.7% | –

Structure (SMILES) | activity change, negative = inhibition | Potency
C[C@@H](N)c1ccc(C(=O)Nc2ccnc3[nH]ccc23)cc1 | -21.9% | –
OC[C@@H](O)[C@@H](O)[C@H](O)[C@H](O)CO | 14.9% | –
COC(=O)C(CN)c1c[nH]c2ccc(OC)cc12 (stereo not given) | 20.6% | –
CCOc1ccc(NC(C)=O)cc1 | -1.06% | –
CCCCC(CC)COC(=O)CC(C(=O)OCC(CC)CCCC)S(=O)(=O)O (stereo not given) | 0% | –
C[C@H]1O[C@@H](n2cc(F)c(=O)[nH]c2=O)[C@H](O)[C@@H]1O | -10% | –
C=CCN1CCc2nc(N)sc2CC1 | -14.6% | –
NS(=O)(=O)c1cc2c(cc1Cl)NC(C(Cl)Cl)NS2(=O)=O (stereo not given) | 7.8% | –
CC[N+](CC)(CC(=O)Nc1c(C)cccc1C)Cc1ccccc1 | 3.58% | –
NC(=O)C1(N2CCCCC2)CCN(CCCC(=O)c2ccc(F)cc2)CC1 | 19.7% | –
O=C(Nc1cccnn1)N1CCN(c2nccc(-c3ccc(F)c(F)c3)n2)CC1 | 0.761% [at 115 µM] | –
CNNCc1ccc(C(=O)NC(C)C)cc1 | -0.555% | –
Cn1ncc(Cl)c1-c1cc(C(=O)NC(CN)Cc2ccc(F)c(F)c2)oc1Cl (stereo not given) | 0% | –
C[C@@H]1CN(c2c(F)c(N)c3c(=O)c(C(=O)O)cn(C4CC4)c3c2F)C[C@H](C)N1 | 18.7% [at 23.9 µM] | –
C[N+](C)(C)CC(=O)O | 7.84% | –
CCCC(CCC)C(N)=O | -2.19% | –
COc1ccccc1-c1ccc(-c2cn(C(=O)N3CCCCC3Cc3ccccc3)nn2)cc1 (stereo not given) | -14.7% | –
CCOc1ccc(NC(=S)N2CCC(C(O)(c3ccccc3)c3ccccc3)CC2)cc1 | -17.4% | –
COc1ccccc1N1CCN(CC(O)COc2cc(OC)c(OC)c(OC)c2)CC1 (stereo not given) | -13.2% | –
CS(=O)(=O)N1CCc2c(-c3cnc(N)nc3)nc(N3CCOCC3)nc21 | 0% | –
